# PubChem BioAssay AID1346378 (National Center for Advancing Translational Sciences (NCATS), 2018)
# Out of some 420,000 compounds screened, about 540 (0.13%) were called active. Rule as the data show it: active = activity change below about -50%; inconclusive = mostly about -30% to -49%; inactive = weaker than that. Only a selection was taken, and actives are over-represented in it overall.
# Molecular target: Phosphatidylinositol 4-kinase type 2-alpha (Homo sapiens) (UniProt Q9BTU6)
# Assay: qHTS for small molecular inhibitors of PI4K2A;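 also: -100% = wells without enzyme as full effect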
# Conditions: purified PI4K2A, ADP-Glo luminescence, 1 h; at 76.9 µM, active compounds read low
# From the text: The phosphatidylinositol 4-phosphate (PI4P) is emerging as a key regulator of lipid transfer in ER-membrane contact sites. The four different phosphatidylinositol 4-kinase (PI4K) enzymes generate PI4P in different membrane compartments supporting distinct cellular processes many of which are crucial for the maintenance of cellular integrity but also hijacked by intracellular pathogens. The goal of this screening project is to search for small molecular inhibitors of PI4K2A based on a high throughput screening strategy.The ADP-Glo assay was used as a starting point to develop a miniaturized version for HTS applications. To implement the HTS screen, the PI4K ADP-Glotrade mark Kinase assay (Promega, V9102) was miniaturized for the 1536-well format used at NCGC.
# For the robotic screening, the ADP-Glo assay using the ADP-Glotrade mark Kinase Assay kit from Promega was miniaturized and optimized on 1536-well white solid bottom plates (Greiner Bio-one). The substrate, 1.2 mM PI, prepared in the assay buffer (40mM Tris pH7.5, 20mM MgCl2, 1mM EGTA, 0.4% Triton X-100, 0.5mM DTT, 0.5mg/ml BSA) and PI4K2A enzyme, diluted also in the assay buffer to 4ug/mL, were dispensed onto the plates in equal volumes (1microl/well), pinned with 23 nL/well tested compounds or control followed by dispensation of 1microl/well 300microM ATP. The plates were incubated for one hour. Then, 2 µL/well of ADP-Glo reagent was added and incubated for 40 minutes. Next, 4microL/well of Kinase Detection Buffer was added to the plates and incubated for additional 40 minutes. All incubation steps were performed at ambient temperature. The resulting luminescence signal was measured on Viewlux plate reader (PerkinElmer). Adenosine, a partial non-specific inhibitor, was used as a positive control at 100microM final concentration to assess the assay's quality and plate-to-plate reproducibility. We also used "no enzyme" control to gauge the assay's maximal potential inhibition (IC100).
# Sequence of Phosphatidylinositol 4-kinase type 2-alpha (Homo sapiens) (Q9BTU6 whole entry, looked up): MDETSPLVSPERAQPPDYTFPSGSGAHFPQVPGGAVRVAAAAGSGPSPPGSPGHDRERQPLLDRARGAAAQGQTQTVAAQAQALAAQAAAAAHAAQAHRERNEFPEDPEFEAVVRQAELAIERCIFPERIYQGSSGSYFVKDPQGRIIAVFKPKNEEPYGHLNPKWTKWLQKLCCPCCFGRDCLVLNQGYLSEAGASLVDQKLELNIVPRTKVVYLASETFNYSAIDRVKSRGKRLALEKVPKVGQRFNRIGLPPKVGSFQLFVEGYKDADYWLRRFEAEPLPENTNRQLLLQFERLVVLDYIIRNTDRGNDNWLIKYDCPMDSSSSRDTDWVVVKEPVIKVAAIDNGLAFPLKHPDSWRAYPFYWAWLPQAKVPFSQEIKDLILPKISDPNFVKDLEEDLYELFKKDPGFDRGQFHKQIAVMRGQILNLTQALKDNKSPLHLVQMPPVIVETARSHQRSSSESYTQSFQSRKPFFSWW
row,Structure (SMILES),"activity change, negative = inhibition"
1,O=C1/C(=C\c2ccc([N+](=O)[O-])cc2)CS(=O)(=O)C/C1=C/c1ccc([N+](=O)[O-])cc1,-53% (active)
2,CS(=O)(=O)N1CCc2cc(C(=O)Nc3ccccc3)ccc21,-7.3% (inactive)
3,O=C(NC1CC(=O)N(c2ccccc2)C1)c1ccco1 (stereo not drawn),-1.35% (inactive)
4,CCOc1ccc(NC(=O)N(CC(C)C)CC(C)C)cc1,7.41% (inactive)
5,COc1ccc(Cl)cc1NC(=O)CSc1nc(=O)[nH]c2c1CCCC2,3.81% (inactive)
6,Cc1cccc(-c2nnc(SCC(=O)N3CCCc4ccccc43)o2)c1,1.17% (inactive)
7,CCc1ccc(NC(=O)c2cnc3c(-c4ccccc4)c(C)nn3c2C)cc1,0.0021% (inactive)
8,CCCCN(C)CCCNC(=O)CN1N=C(c2ccc(OC)cc2)CCC1=O,-1.59% (inactive)
9,CCOc1ccc(N/C=C/C(=O)c2ccccc2)cc1,-50.8% (active)
10,CCOCCCNC(=O)c1c(NC(=O)Cc2coc3ccc(C)cc23)sc2c1CCC2,-1.23% (inactive)
11,Cc1ccc2onc(CC(=O)N3CCN(c4ccc(Cl)cc4)CC3)c2c1,2.89% (inactive)
12,COC(=O)CN1C(=O)CSc2ccc(S(=O)(=O)Nc3cc(C)ccc3C)cc21,-1.14% (inactive)
13,COc1ccc(C2CC(=O)Nc3c2c(=O)nc2c(C)cccn32)cc1OC (stereo not drawn),-1.68% (inactive)
14,C[C@@H]1CCC[C@H](C)N1CCCC(O)(c1ccccc1)c1ccccn1 (stereo partly drawn),-1.64% (inactive)
15,Nc1c(C(=O)O)cnn1-c1ccccc1,-60.3% (active)
16,CCC(=O)Nc1ccccc1-c1nc2ccccc2n(CC(=O)Nc2ccc(C)c(C)c2)c1=O,0.486% (inactive)
17,O=C(NCc1ccc(F)cc1)c1ccc(Cn2c(SCc3ccc(F)cc3)nc3cccnc32)cc1,-1.71% (inactive)
18,Nc1ncnc2c1cnn2C1CC(O)C(CO)O1 (stereo not drawn),-25.1% (inactive)
19,Nc1ccc2nc3c(=O)[nH]c(=S)[nH]c3nc2c1,-58.2% (active)
20,CCOc1ccccc1CNC(=O)C1CCCN(S(=O)(=O)c2ccc3c(ccn3C)c2)C1 (stereo not drawn),2.73% (inactive)
21,Cc1cc(NS(=O)(=O)c2ccc3oc(=O)c4ncn(C)c4c3c2)ccc1Br,3.97% (inactive)
22,CCN1CCN(CCCNC(=O)c2ccc3c(c2)sc2nc(-c4ccc(OC)cc4)cn23)CC1,-72.4% (active)

row,Structure (SMILES),"activity change, negative = inhibition"
1,Cc1ccc(-n2nc(C)c(C(=O)O)c2-n2cccc2)cc1,3.8% (inactive)
2,COc1cccc(NC(=O)CN2C(=O)c3ccccc3Sc3ncccc32)c1,0.541% (inactive)
3,COc1cccc(-c2cc(C(=O)Nc3ccc(C)cc3)[nH]n2)c1,-3.12% (inactive)
4,CO[C@]1(NC(=O)CSC(F)F)C(=O)N2C(C(=O)O)=C(CSc3nnnn3CCO)CO[C@H]21,-0.764% (inactive)
5,COc1ccc(C(=O)NCC(c2ccc(N(C)C)cc2)N2CCc3ccccc32)c(OC)c1 (stereo not drawn),0.413% (inactive)
6,CCOC(=O)c1ccc(NC(=O)Cn2cc(S(=O)(=O)Cc3ccccc3F)c3ccccc32)cc1,-0.867% (inactive)
7,CO[C@H]1C=CO[C@@]2(C)Oc3c(C)c(O)c4c(O)c(c(/C=N/N5CCN(C)CC5)c(O)c4c3C2=O)NC(=O)/C(C)=C\C=C[C@H](C)[C@H](O)[C@@H](C)[C@@H](O)[C@@H](C)[C@H](OC(C)=O)[C@@H]1C,-8.76% (inactive)
8,OCC1OC(n2cnc3c(N4CCCC4)ncnc32)C(O)C1O (stereo not drawn),-0.936% (inactive)
9,COc1ccc(-c2cc(=O)oc3cc(OC(C)C(=O)NCC4CCC(C(=O)O)CC4)ccc23)cc1 (stereo not drawn),-0.472% (inactive)
10,O=C(CC1Oc2ccccc2NC1=O)NCc1ccc(F)cc1 (stereo not drawn),-3.94% (inactive)
11,CCCc1nn2c(=O)cc(COC(=O)c3ccc(NC(=O)C(C)Oc4ccccc4)cc3)nc2s1 (stereo not drawn),-2.75% (inactive)
12,CCc1ccc(CN(Cc2ccco2)C(=O)COc2ccc(Cl)c(C)c2)cc1,-7.93% (inactive)
13,COc1ccc(OC)c(NC(=O)CSc2nc3ccccc3nc2N2CCCCC2)c1,3.46% (inactive)
14,CCOc1ccc(NC(=O)CSc2c3c(nc4ccccc24)CCCC3)cc1,-3.16% (inactive)
15,Nc1ccc2c3c(cccc13)C(=O)NC2=O,-1.25% (inactive)
16,COc1ccc2c(c1)c(C(=O)N/N=C/c1cccs1)c(C)n2C,-1.53% (inactive)
17,Cc1cc(C)cc(OCC(=O)Nc2nc(-c3ccc(F)cc3)ns2)c1,-6.03% (inactive)
18,CC1(C)O[C@@H]2[C@H](O1)[C@@H](CO)O[C@H]2n1c(N2CCCCC2)nc2c(N)ncnc21,-54.5% (active)
19,CCCc1c2oc(C(=O)O)cc(=O)c2cc2c(=O)cc(C(=O)O)n(CC)c12,0.586% (inactive)
20,CC1=C(C(=O)OCC(C)C)C(c2ccc(OCc3ccccc3)cc2)N2C(=O)CCSC2=N1 (stereo not drawn),5.39% (inactive)
21,COc1ccc(-c2nnc(SCC(=O)Nc3ccc(C(C)C)cc3)nc2-c2ccc(OC)c(OC)c2)cc1OC,0.608% (inactive)
